# Source: PubChem (several laboratories)
# Many of the other results were omitted from the sample, so hits are more common in it than they were.
# Autofluor counter: compound fluorescence in toxin protease inhibitor counterscreen | compound autofluorescence counterscreen, microsphere flow cytometry; active compounds read high | hit rate 3.1% among 360,000 | AID 624483 | fluorescence intensity (concentration not given with the values); in the data active means fluorescence intensity above about 16000; inconclusive means no clear call, values can overlap the other calls
# BoNT A protease: blocks Botulinum neurotoxin A light chain protease | hit rate 0.17% among 360,000 | multiplex microsphere protease substrate cleavage, flow cytometry | inhibition, % at 10 µM | AID 588499; further: plate controls were buffer without enzyme for full effect and enzyme alone for no effect
# BoNT-F LC inh: inhibitors of Botulinum neurotoxin F light chain protease | hit rate 0.22% among 360,000 | inhibition, % at 10 µM | Multiplex microsphere protease cleavage assay, flow cytometry | AID 588497; in the data active means inhibition above about 35%, passing the limit was not always enough; inconclusive means no clear call, values can overlap the other calls; further: plate controls were buffer without enzyme for full effect and enzyme alone for no effect
# TcdB GH inh: TcdB glycohydrolase inhibition | P18177 | TcdB glycohydrolase enzymatic assay, plate reader | inhibition, % at 9.99 µM | hit rate 0.24% among 350,000 | AID 652162; in the data active means inhibition above about 10%
# Anthrax LF prot: inhibitors of Bacillus anthracis lethal factor protease; P15917; multiplex microsphere protease cleavage assay, LF; inhibition, % at 10 µM; hit rate 0.12% among 360,000; further: plate controls were buffer without enzyme for full effect and enzyme alone for no effect
# * marks the source's active call; other numbers are inactive results; ? = inconclusive; . = not tested or not shown. Unless noted, no stated cut-off is given here; in the data, active means inhibition above about 30%; inconclusive means no clear call, values can overlap the other calls; inactive means below that.
SMILES,Autofluor counter,BoNT A protease,BoNT-F LC inh,TcdB GH inh,Anthrax LF prot
Cn1nnnc1SCC(=O)Nc1cccc(S(=O)(=O)N2CCCC2)c1,4595,0,-4,0,4
COc1ccc(Br)cc1CNCCSc1nnnn1C,22723*,0,-8,.,-1
Cc1cc(NC(=O)CSc2nc3ccccc3n2CC(=O)N2CC(C)CC(C)C2)no1 (stereo unspecified),23778*,?,-1,.,-2
O=C(NCC(F)(F)F)Nc1ccccn1,19809*,?,0,.,-2
O=S(=O)(c1cccc(S(=O)(=O)N2CCCC2)c1)c1cccc(S(=O)(=O)N2CCCC2)c1,21252*,?,-4,3,-3
C[C@H](CO)N1C[C@H](C)[C@H](CN(C)C(=O)Nc2ccccc2)Oc2ccc(NC(=O)Cc3cn(C)c4ccccc34)cc2C1=O,.,.,.,1,.
COc1ccccc1CNC(=O)C[C@@H]1C[C@@H]2c3cc(NS(C)(=O)=O)ccc3O[C@@H]2[C@@H](CO)O1,.,.,.,0,.
Cc1ccc(CNn2cnnc2SCc2ccc(F)cc2)cc1,22609*,0,-1,.,-3
Cc1cc(S(=O)(=O)NCCN(C)C)c(C)s1,22830*,0,1,.,0
C[C@H]1CN([C@@H](C)CO)S(=O)(=O)c2ccc(C#Cc3cccnc3)cc2O[C@H]1CN(C)C(=O)Nc1ccc2c(c1)OCO2,.,.,.,-1,.
COC(=O)c1sccc1NC(=O)c1cc(-c2ccc(C)cc2)nc2ccccc12,2623,0,-8,.,0
C[C@H]1CN([C@@H](C)CO)C(=O)Cc2cc(NC(=O)C3CCCCC3)ccc2O[C@@H]1CN(C)S(=O)(=O)c1ccc(F)cc1,.,.,.,0,.
CCNc1nc(N)nc(Oc2ccc(OCCOc3ccccc3)nn2)n1,17908*,-5,-12,.,-4
CC(C#N)On1c(SC(C)C#N)nc2ccccc2c1=O (stereo unspecified),25088*,-4,-6,.,-4
Cc1ccc(S(=O)(=O)N(C)c2nonc2C)cc1,19642*,1,-1,.,1
O=C(C[C@H]1CC[C@@H]2[C@H](COC[C@@H](O)CN2S(=O)(=O)c2ccc(F)cc2)O1)N[C@H]1CCN(Cc2ccccc2)C1,.,.,.,1,.
O=C(C[C@H]1CC[C@H]2[C@@H](COC[C@H](O)CN2Cc2cc(F)ccc2F)O1)NCc1ccccc1,.,.,.,0,.
COc1cccc(OC)c1NC(=O)Cn1nc(-c2ccc3c(c2)OCCO3)ccc1=O,5433,-1,-2,1,-6
Cc1cc(C)nc(N2CCC(C(=O)Nc3nnc(C)s3)CC2)n1,18862*,?,2,.,-12
CCC(=NCCO)c1c(O)n(-c2ccccc2)c(=O)[nH]c1=O,2882,1,1,.,9
Cc1ccc(C(=O)OCC(=O)c2cc(C)n(CC3CCCO3)c2C)cc1 (stereo unspecified),4055,-1,-3,16*,-1
C[C@H](O)C#Cc1ccc2c(c1)O[C@@H](CN(C)C(=O)CC1CC1)[C@H](C)CN([C@H](C)CO)S2(=O)=O,.,.,.,0,.
O=C(NCc1cccnc1)Nc1cccc(NC(=O)NCc2cccnc2)c1,27382*,-8,-13,.,-3
O=C(NCCCN1CCOCC1)c1ccc(Br)s1,10455,0,1,1,1
CCN1CCc2c(sc(NC(=S)NC(=O)c3ccc(Cl)cc3)c2C(N)=O)C1,16287*,-14,?,-1,1
SMILES,Autofluor counter,BoNT A protease,BoNT-F LC inh,TcdB GH inh,Anthrax LF prot
CCCCNc1oc(-c2ccc(OC)cc2)nc1S(=O)(=O)c1ccccc1,21088*,-1,-2,3,-1
O=C1/C(=C/c2ccncc2)SC(=S)N1C1CCCCC1,2123,0,0,.,-3
FC(F)(F)c1cccc(CON=C2CCN(c3ncc(C(F)(F)F)cc3Cl)CC2)c1,19810*,0,-1,.,1
CC(=O)Nc1ccc2c(c1)nc1n2CCSC1,18041*,5,1,.,-1
CSc1ccccc1C(=O)NCc1ccc2c(c1)OCO2,20402*,1,-2,1,-2
O=C(/C=C/c1ccccc1)CC(O)(c1ccccc1)C(F)(F)C(F)F (stereo unspecified),5535,-1,-5,-1,6
C[C@H](CO)N1C[C@H](C)[C@H](CN(C)C(=O)NC2CCCCC2)Oc2ccc(NS(=O)(=O)c3ccccc3)cc2C1=O,.,.,.,2,.
CC(C)NC(=O)N(C)C[C@H]1OCCCC[C@@H](C)Oc2ccc(NC(=O)C3CCCCC3)cc2C(=O)N([C@@H](C)CO)C[C@H]1C,.,.,.,0,.
CN(C)CC(=O)N[C@H]1CC[C@H](CC(=O)O)O[C@@H]1CO,.,.,.,2,.
COCC(=O)Nc1nc2n(n1)C(c1ccc(OC)cc1)CC(c1ccc(OC)cc1)N2 (stereo unspecified),21259*,?,7,.,-11
O=C(NCc1cccs1)c1cc(-c2ccccc2)on1,6656,-1,-12,.,-3
CC(CNC(=O)C1CCCCC1C(=O)O)c1ccccc1 (stereo unspecified),22629*,1,2,2,-3
CCOC(=O)c1nnn(-c2nonc2N)c1-c1ccc(F)cc1,4472,1,0,12*,-8
O=C1CCCC2=C1C1(CCCCC1)N=C(Nc1nc3ccccc3s1)N2,16571*,-2,-2,.,-2
CCOc1ccc(NC(=O)CSc2nnc(C34CC5CC(CC(C5)C3)C4)n2C)cc1,17197*,-2,0,.,-1
NC(=O)c1ccccc1N,3998,0,4,0,4
O=C(CSCCO)Nc1cccc2ccccc12,22778*,?,-4,.,-3
O=C(O)Cn1cc(C(=O)c2ccccc2)c2ccccc21,18398*,9,10,.,2
Cc1noc(C)c1NC(=O)Nc1cccc2c1O[C@H](CN(C)C(=O)Nc1ccc3c(c1)OCO3)[C@@H](C)CN([C@@H](C)CO)C2=O,.,.,.,1,.
COCc1nnc(NC(=O)CSc2ccccc2)s1,22373*,0,-1,.,0
CN(C)S(=O)(=O)c1ccc(NC(=O)/C=C/c2ccccc2Cl)cc1,2713,1,-2,.,1
CC(=O)c1cccc(NC(=O)CSc2nc(N3CCCCC3)nc(N3CCCCC3)n2)c1,3999,0,-4,1,-4
CN1[C@@H]2c3ccc(-c4ccccc4F)c(=O)n3C[C@H]1[C@H](CO)[C@H]2C(=O)NCc1ccccn1,.,.,.,0,.
Cc1ccc(N2C(=O)C3C(C2=O)C2C=CC3C23CC3)cc1 (stereo unspecified),19890*,?,0,.,-3
